Test results reported in the supplement of paper PMC6607015.
Where a name gives a salt, the structure may show the parent alone.

Columns and labels:
Settings in all cases: compound concentration in added solution (µM; 5 µl added to 20 µl cells): 10; 18 h
[1] = system: A431; assay: LBPA endosome anti-LBPA integrated intensity (sum per cell), Z-score; higher = more LBPA staining
In short: (§1)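 Each value is a Z-score normalised in AcuityXpress from per-cell integrated LBPA or filipin intensity, taken over the whole cell or within LBPA endosomes. Duplicate 384-well imaging plates held 5 µl of 10 µM compound solution, onto which 3,500 HeLa MZ or A431 cells in 20 µl were seeded per well. After 18 h the cells were fixed in 4% PFA, stained with 6C4 anti-LBPA antibody, filipin, propidium iodide and CellTracker green, imaged four times per well at 20× and segmented in MetaXpress.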

[2] = system: HeLa MZ; assay: as above
In short: as §1

[3] = system: A431; assay: whole-cell filipin (free cholesterol) integrated intensity, Z-score; higher = more cholesterol staining
In short: as §1

[4] = system: HeLa MZ; assay: as above
In short: as §1

[5] = system: A431; assay: filipin (cholesterol) integrated intensity within LBPA endosomes, Z-score; higher = more cholesterol in LBPA endosomes
In short: as §1

[6] = system: HeLa MZ; assay: as above
In short: as §1

SMILES	LBPA endosome anti-LBPA integrated intensity (z-score) [1]	LBPA endosome anti-LBPA integrated intensity (z-score) [2]	whole-cell filipin (z-score) [3]	whole-cell filipin (z-score) [4]	filipin (z-score) [5]	filipin (z-score) [6]
CC[C@H]1OC(=O)C[C@@H](O)[C@H](C)[C@@H](O[C@@H]2O[C@H](C)[C@@H](O[C@H]3C[C@@](C)(O)[C@@H](O)[C@H](C)O3)[C@H](N(C)C)[C@H]2O)[C@@H](CC=O)C[C@@H](C)C(=O)/C=C/C(C)=C/[C@@H]1CO[C@@H]1O[C@H](C)[C@@H](O)[C@@H](OC)[C@H]1OC [Tylosin]	-0.392	0.456	-0.334	-0.339	-0.399	-0.321
O=C(N/N=C/c1ccc([N+](=O)[O-])o1)c1ccc(O)cc1 [Nifuroxazide]	-0.723	-1.67	-0.848	-0.476	-0.646	-0.646
Oc1c(Cl)cc(Cl)c2cccnc12 [Chloroxine]	-0.792	-1.58	-0.709	-1.27	-0.75	-0.803
O=S(=O)(O)c1cc(O)ccc1O [Ethamsylate]	-0.297	0.237	0.0355	-0.226	-0.436	-0.57
CC(=O)Nc1nnc(S(N)(=O)=O)s1 [Acetazolamide]	-0.546	-1.16	-0.799	-0.564	-0.395	-0.429
CN/C(=N\CCSCc1nc[nH]c1C)NC#N [Cimetidine]	-0.436	-0.604	-0.5	-0.3	-0.458	-0.409
CC(C)Cn1cnc2c(N)nc3ccccc3c21 [Imiquimod]	0.0371	0.531	0.233	0.058	-0.267	-0.158
Clc1ccc(COC(Cn2ccnc2)c2ccc(Cl)cc2Cl)c(Cl)c1 (configuration not stated) [Miconazole]	0.0492	1.55	0.107	0.176	-0.0467	0.514
Cc1cc(NC(=O)C2=C(O)c3ccccc3S(=O)(=O)N2C)no1 [Isoxicam]	-0.656	-1.14	-0.786	-0.746	-0.604	-0.633
CCC1NC(=O)c2cc(S(N)(=O)=O)c(Cl)cc2N1 (configuration not stated) [Quinethazone]	-0.328	-1.04	0.366	0.147	-0.404	-0.386
CN1C(=O)OC(C)(C)C1=O [Trimethadione]	-0.446	-0.0741	-0.388	-0.0387	-0.476	-0.496
CC(C(=O)O)c1ccc(C(=O)c2cccs2)cc1 (configuration not stated) [Suprofen]	-0.328	0.404	0.0494	0.84	-0.289	-0.21
CC1CC(OC(=O)C(O)c2ccccc2)CC(C)(C)N1C (configuration not stated) [Eucatropine hydrochloride]	-0.612	-0.981	-0.351	-0.392	-0.513	-0.342
O=C(O)Cc1ccccc1Nc1c(Cl)cccc1Cl [Diclofenac sodium]	-0.542	-0.789	-0.65	-0.702	-0.505	-0.603
Clc1ccc(C(Cn2ccnc2)OCc2csc3c(Cl)cccc23)c(Cl)c1 (configuration not stated) [Sertaconazole nitrate]	-0.364	1.08	0.486	1.1	-0.139	0.708
OCCN(CCO)c1nc(N2CCCCC2)c2nc(N(CCO)CCO)nc(N3CCCCC3)c2n1 [Dipyridamole]	0.808	0.577	-0.543	-0.536	-0.2	-0.39
Cn1cnc2c1c(=O)[nH]c(=O)n2C [Theobromine]	-0.566	-1.37	-0.361	-0.586	-0.492	-0.483
COc1ccc2c3c1O[C@H]1C[C@@H](O)C=C[C@@]31CCN(C)C2 [Galanthamine hydrobromide]	-0.594	-0.476	-0.752	-0.607	-0.584	-0.496
CSc1ccc2c(c1)N(CCC1CCCCN1C)c1ccccc1S2 (configuration not stated) [Thioridazine hydrochloride]	1.04	0.375	-0.796	-0.81	1.25	1.45
N[C@@H]1CONC1=O [D-cycloserine]	-0.278	-0.4	-0.132	-0.322	-0.405	-0.523
CC(=O)Oc1ccccc1C(=O)O [Acetylsalicylic acid]	-0.437	-1.33	-0.0786	-0.536	-0.409	-0.51
Cc1cn([C@H]2C=C[C@@H](CO)O2)c(=O)[nH]c1=O [Stavudine]	-0.301	0.24	0.0526	0.186	-0.48	-0.475
Cn1c(=O)c2nc[nH]c2n(C)c1=O [Theophylline monohydrate]	-0.668	-1.36	-0.516	-0.207	-0.57	-0.492
CN(C)CCCSC(=N)N [Dimaprit dihydrochloride]	-0.577	-1.27	-0.259	-0.607	-0.452	-0.519
CC1=Nc2ccc(Cl)cc2S(=O)(=O)N1 [Diazoxide]	-0.529	-1.17	-0.801	-0.471	-0.542	-0.481
COc1cc(C(=O)NS(=O)(=O)c2ccccc2C)ccc1Cc1cn(C)c2ccc(NC(=O)OC3CCCC3)cc12 [Zafirlukast]	-0.518	-0.847	-0.458	-0.494	-0.486	-0.569
CCCCCCCCNC(C)C(O)c1ccc(SC(C)C)cc1 (configuration not stated) [Suloctidil]	2.96	-0.389	1.67	1.53	3.3	3.27

SMILES	LBPA endosome anti-LBPA integrated intensity (z-score) [1]	LBPA endosome anti-LBPA integrated intensity (z-score) [2]	whole-cell filipin (z-score) [3]	whole-cell filipin (z-score) [4]	filipin (z-score) [5]	filipin (z-score) [6]
CC(C)(C)NCC(O)c1cc(O)cc(O)c1 (configuration not stated) [Terbutaline hemisulfate]	-0.651	-1.35	-0.395	-0.481	-0.593	-0.644
Nc1ccc(S(=O)(=O)NC(=O)c2ccccc2)cc1 [Sulfabenzamide]	-0.476	-1.38	-0.453	-0.0901	-0.451	-0.401
C=C(NC(=O)C(=C)NC(=O)c1csc(C2=N[C@@H]3c4csc(n4)[C@H]4NC(=O)c5csc(n5)[C@H]([C@](C)(O)[C@@H](C)O)NC(=O)[C@H]5CSC(=N5)/C(=C/C)NC(=O)[C@H]([C@@H](C)O)NC(=O)c5csc(n5)[C@]3(CC2)NC(=O)[C@H](C)NC(=O)C(=C)NC(=O)[C@H](C)NC(=O)[C@H]([C@@H](C)CC)N[C@@H]2C=Cc3c([C@H](C)O)cc(nc3[C@H]2O)C(=O)O[C@@H]4C)n1)C(N)=O [Thiostrepton]		-0.253		-0.786		-0.596
CC(C)n1c(/C=C/C(O)CC(O)CC(=O)O)c(-c2ccc(F)cc2)c2ccccc21 (configuration not stated) [Fluvastatin sodium salt]		-1.11		-0.754		-0.372
CCN1C(=O)NC(c2ccccc2)C1=O (configuration not stated) [Ethotoin]	-0.277	-0.178	-0.136	-0.484	-0.353	-0.513
CC(C)CC(=O)N[C@H](C(=O)N[C@H](C(=O)N[C@@H](CC(C)C)[C@@H](O)CC(=O)N[C@@H](C)C(=O)N[C@@H](CC(C)C)[C@@H](O)CC(=O)O)C(C)C)C(C)C [Pepstatin A]	-0.604	-1.38	-0.841	-0.484	-0.569	-0.589
CN1[C@@H]2CC[C@H]1C[C@@H](OC(=O)c1c[nH]c3ccccc13)C2 [Tropisetron HCl]	-0.35	0.869	-0.234	-0.504	-0.29	0.0878
O=C(CCCCCCC(=O)Nc1ccccc1)NO [Vorinostat]	0.0566		1.83		-0.414	
Nc1nc2n[nH]nc2c(=O)[nH]1 [Azaguanine-8]	-0.399		-1.15		-0.438	
C[C@]12CC[C@H]3C(=CCc4cc(O)ccc43)[C@@H]1CCC2=O [Equilin]	-0.185	0.864	-0.0277	0.614	-0.251	0.186
CCOC(=O)[C@H](CCc1ccccc1)N[C@@H](C)C(=O)N1[C@H](C(=O)O)C[C@@H]2CCC[C@@H]21 [Ramipril]	-0.401	-1.57	-0.0336	-0.633	-0.446	-0.529
O=c1[nH]cc(F)c(=O)[nH]1 [5-fluorouracil]	-0.738		0.716		-0.862	
COC(=O)C1=C(C)NC(C)=C(C(=O)OC(C)C)C1c1cccc2nonc12 (configuration not stated) [Isradipine]	-0.123	0.656	0.258	-0.179	-0.13	-0.161
C[N+]1(C)CCC(=C(c2ccccc2)c2ccccc2)CC1 [Diphemanil methylsulfate]	-0.603	-1.21	-0.868	-0.964	-0.428	-0.688
CN1C(C)(C)CCCC1(C)C [Pempidine tartrate]	-0.407		-0.191		-0.313	
CC(NCCC(c1ccccc1)c1ccccc1)c1ccccc1 (configuration not stated) [Fendiline hydrochloride]		1.29		0.948		2.94
COc1nc(C)nc(Cl)c1NC1=NCCN1 [Moxonidine]	-0.127	0.511	-0.0575	-0.203	-0.176	-0.384
C[C@]12C[C@H](O)[C@H]3[C@@H](CCC4=CC(=O)CC[C@@]43C)[C@@H]1CC[C@@H]2C(=O)CO [Corticosterone]	-0.334	0.522	-0.492	-0.633	-0.326	-0.407
COc1ccc(/C=C/C(=O)Nc2ccccc2C(=O)O)cc1OC [Tranilast]	-0.353	-0.361	-0.609	-0.648	-0.443	-0.608
CCCCOc1cc(C(=O)NCCN(CC)CC)c2ccccc2n1 [Dibucaine]	2.05	2.71	2.14	1.5	2.29	2.2
CN1Cc2c(N)cccc2C(c2ccccc2)C1 (configuration not stated) [Nomifensine maleate]	-0.419	0.114	-0.627	-0.396	-0.47	-0.516
CC(CN(C)C)CN1c2ccccc2Sc2ccccc21 (configuration not stated) [Trimeprazine tartrate]	3.47		1.36		2.12	
CCN(CC)CCNc1ccc(CO)c2sc3ccccc3c(=O)c12 [Hycanthone]	5.49		2.31		2.68	
Fc1ccc([C@@H]2CCNC[C@H]2COc2ccc3c(c2)OCO3)cc1 [Paroxetine Hydrochloride]		0.516		-0.28		2.03
CCCC1C(=O)N2C(N(C)C)=Nc3ccc(C)cc3N2C1=O (configuration not stated) [Azapropazone]	-0.356		0.0445		-0.348	
COC(=O)Nc1nc2cc([S+]([O-])c3ccccc3)ccc2[nH]1 (configuration not stated) [Oxfendazol]	-0.637		-0.236		-0.364	
